# Measurements: the supplement of paper PMC8728848
# This excerpt belongs to a sample that is enriched for the strongest signals.
# B1: TIM1 (protein)
# chain: ADGIQSVKVGGEAGPSVTLPCHYSGAVTSMCWNRGSCSLFTCQNGIVWTNGTHVTYRKDTRYKLLGDLSRRDVSLTIENTAVSDSGVYCCRVEHRGWFNDMKITVSLEIVPPHHHHHH
# Experiments:
# Assay in all cases: glycan array binding signal (z-score within array); higher = stronger binding
# Details in all cases: glycan notation: IUPAC condensed, linker removed
# [1] = target: Fuc(a1-2)Gal(b1-3)GlcNAc(b1-2)Man(a1-3)[Fuc(a1-2)Gal(b1-3)GlcNAc(b1-2)Man(a1-6)]Man(b1-4)GlcNAc(b1-4)[Fuc(a1-6)]GlcNAc
# How it was run: (§1)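 The Consortium for Functional Glycomics database supplied 3228 glycan arrays, of which those lacking an available protein sequence were dropped. The binding signal, a within-array Z-score, was averaged across arrays of the same protein sequence and across linkers. Negative scores can be read as non-binding.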
# [2] = target: Fuc(a1-2)Gal(b1-3)GlcNAc(b1-3)GalNAc
# How it was run: as §1
# [3] = target: Fuc(a1-2)Gal(b1-4)[Fuc(a1-3)]GlcNAc(b1-2)Man(a1-3)[Fuc(a1-2)Gal(b1-4)[Fuc(a1-3)]GlcNAc(b1-2)Man(a1-6)]Man(b1-4)GlcNAc(b1-4)[Fuc(a1-6)]GlcNAc
# How it was run: as §1
# [4] = target: Fuc(a1-2)Gal3S(b1-4)GlcNAc
# How it was run: as §1
# [5] = target: Fuc(a1-2)[Gal(a1-3)]Gal(b1-4)GlcNAc(b1-3)[Fuc(a1-2)[Gal(a1-3)]Gal(b1-4)GlcNAc(b1-6)]GalNAc
# How it was run: as §1
# [6] = target: Fuc(a1-2)[GalNAc(a1-3)]Gal(b1-3)GlcNAc
# How it was run: as §1
# [7] = target: Fuc(a1-2)[GalNAc(a1-3)]Gal(b1-4)GlcNAc(b1-2)Man(a1-3)[Fuc(a1-2)[GalNAc(a1-3)]Gal(b1-4)GlcNAc(b1-2)Man(a1-6)]Man(b1-4)GlcNAc(b1-4)[Fuc(a1-6)]GlcNAc
# How it was run: as §1
# [8] = target: Fuc(a1-4)GlcNAc
# How it was run: as §1
# [9] = target: Gal(a1-3)Gal(b1-3)GlcNAc(b1-3)GalNAc
# How it was run: as §1
# [10] = target: Gal(a1-3)Gal(b1-3)[Fuc(a1-4)]GlcNAc(b1-2)Man(a1-3)[Gal(a1-3)Gal(b1-3)[Fuc(a1-4)]GlcNAc(b1-2)Man(a1-6)]Man(b1-4)GlcNAc(b1-4)GlcNAc
# How it was run: as §1
# [11] = target: Gal(a1-3)Gal(b1-4)GlcNAc(b1-2)Man(a1-3)[Gal(a1-3)Gal(b1-4)GlcNAc(b1-2)Man(a1-6)]Man(b1-4)GlcNAc(b1-4)GlcNAc
# How it was run: as §1
# [12] = target: Gal(a1-4)Gal(b1-4)GlcNAc(b1-2)Man(a1-3)[Gal(a1-4)Gal(b1-4)GlcNAc(b1-2)Man(a1-6)]Man(b1-4)GlcNAc(b1-4)GlcNAc
# How it was run: as §1
# [13] = target: Gal(b1-3)GlcNAc6S
# How it was run: as §1
# [14] = target: Gal(b1-3)[Fuc(a1-4)]GlcNAc
# How it was run: as §1
# [15] = target: Gal(b1-4)GalNAc(a1-3)[Fuc(a1-2)]Gal(b1-4)GlcNAc
# How it was run: as §1
# [16] = target: Gal(b1-4)GlcNAc(b1-2)Man
# How it was run: as §1
# [17] = target: Gal(b1-4)GlcNAc(b1-3)Gal(b1-4)GlcNAc(b1-2)Man(a1-3)[Gal(b1-4)GlcNAc(b1-3)Gal(b1-4)GlcNAc(b1-2)Man(a1-6)]Man(b1-4)GlcNAc(b1-4)GlcNAc
# How it was run: as §1
# [18] = target: Gal(b1-4)GlcNAc(b1-3)Gal(b1-4)GlcNAc(b1-3)Gal(b1-4)GlcNAc(b1-2)Man(a1-3)[Gal(b1-4)GlcNAc(b1-3)Gal(b1-4)GlcNAc(b1-3)Gal(b1-4)GlcNAc(b1-2)Man(a1-6)]Man(b1-4)GlcNAc(b1-4)GlcNAc
# How it was run: as §1
# [19] = target: Gal(b1-4)GlcNAc(b1-3)Gal(b1-4)GlcNAc(b1-3)Gal(b1-4)GlcNAc(b1-3)Gal(b1-4)GlcNAc(b1-2)Man(a1-3)[Gal(b1-4)GlcNAc(b1-3)Gal(b1-4)GlcNAc(b1-3)Gal(b1-4)GlcNAc(b1-3)Gal(b1-4)GlcNAc(b1-2)Man(a1-6)]Man(b1-4)GlcNAc(b1-4)GlcNAc
# How it was run: as §1
# [20] = target: Gal(b1-4)GlcNAc(b1-3)Gal(b1-4)GlcNAc(b1-3)Gal(b1-4)GlcNAc(b1-3)Gal(b1-4)GlcNAc(b1-2)Man(a1-3)[Gal(b1-4)GlcNAc(b1-3)Gal(b1-4)GlcNAc(b1-3)Gal(b1-4)GlcNAc(b1-3)Gal(b1-4)GlcNAc(b1-2)Man(a1-6)]Man(b1-4)GlcNAc(b1-4)[Fuc(a1-6)]GlcNAc
# How it was run: as §1
# [21] = target: Gal(b1-4)GlcNAc(b1-3)Gal(b1-4)GlcNAc(b1-3)Gal(b1-4)GlcNAc(b1-3)Gal(b1-4)GlcNAc(b1-3)Gal(b1-4)GlcNAc(b1-2)Man(a1-3)[Gal(b1-4)GlcNAc(b1-3)Gal(b1-4)GlcNAc(b1-3)Gal(b1-4)GlcNAc(b1-3)Gal(b1-4)GlcNAc(b1-3)Gal(b1-4)GlcNAc(b1-2)Man(a1-6)]Man(b1-4)GlcNAc(b1-4)[Fuc(a1-6)]GlcNAc
# How it was run: as §1
# [22] = target: Gal(b1-4)GlcNAc(b1-3)Gal(b1-4)GlcNAc(b1-3)[Gal(b1-4)GlcNAc(b1-3)Gal(b1-4)GlcNAc(b1-6)]GalNAc
# How it was run: as §1
# [23] = target: Gal6S(b1-3)GlcNAc6S
# How it was run: as §1
# [24] = target: Gal6S(b1-4)GlcNAc
# How it was run: as §1
# [25] = target: GalNAc(a1-3)GalNAc(b1-3)Gal(a1-4)Gal(b1-4)Glc
# How it was run: as §1
# [26] = target: GalNAc(b1-3)Gal(a1-4)Gal(b1-4)GlcNAc
# How it was run: as §1
# [27] = target: GalNAc(b1-3)GlcNAc
# How it was run: as §1
# [28] = target: GalNAc6S(b1-4)GlcNAc
# How it was run: as §1
# [29] = target: Glc(a1-6)Glc(a1-6)Glc
# How it was run: as §1
# [30] = target: GlcNAc(a1-4)Gal(b1-4)GalNAc
# How it was run: as §1
binder,measurement,setting,value
B1,glycan array binding signal (z-score),[1],-0.132
same,glycan array binding signal (z-score),[2],-0.153
same,glycan array binding signal (z-score),[3],0.121
same,glycan array binding signal (z-score),[4],-0.264
same,glycan array binding signal (z-score),[5],1.94
same,glycan array binding signal (z-score),[6],-0.189
same,glycan array binding signal (z-score),[7],-0.187
same,glycan array binding signal (z-score),[8],8.15
same,glycan array binding signal (z-score),[9],-0.169
same,glycan array binding signal (z-score),[10],0.01
same,glycan array binding signal (z-score),[11],0.343
same,glycan array binding signal (z-score),[12],-0.176
same,glycan array binding signal (z-score),[13],-0.212
same,glycan array binding signal (z-score),[14],-0.25
same,glycan array binding signal (z-score),[15],-0.212
same,glycan array binding signal (z-score),[16],0.009
same,glycan array binding signal (z-score),[17],7.65
same,glycan array binding signal (z-score),[18],3.39
same,glycan array binding signal (z-score),[19],0.208
same,glycan array binding signal (z-score),[20],0.223
same,glycan array binding signal (z-score),[21],-0.05
same,glycan array binding signal (z-score),[22],2.45
same,glycan array binding signal (z-score),[23],-0.043
same,glycan array binding signal (z-score),[24],-0.175
same,glycan array binding signal (z-score),[25],-0.178
same,glycan array binding signal (z-score),[26],0.287
same,glycan array binding signal (z-score),[27],-0.188
same,glycan array binding signal (z-score),[28],-0.269
same,glycan array binding signal (z-score),[29],-0.212
same,glycan array binding signal (z-score),[30],0.413
